Hits are enriched below; roughly 8.1% of the tested compounds scored in any of these assays.
Shh pathway inh = blocks Sonic Hedgehog signaling. Shh-LIGHT2 Gli-luciferase reporter, 30 h. AID 2313. 2.1% of 22,000 active. inhibition, % (concentration not given with the values);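 active = mean inhibition across valid replicates above about 65%, limit read from the data; inconclusive = mean under the limit, yet half or more replicates past it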;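 note: pathway switched on by Shh-conditioned medium diluted 1 in 25 in low serum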
MITF inhib = MITF inhibition; AID 2240; inhibition, % (test concentration not listed); TRPM1 promoter luciferase, luminescence, 24 h; 0.28% of 37,000 active; in the data active = inhibition above about 85%; inconclusive = no clear call, values can overlap the other calls; inactive = below about 68%;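 note: human melanocyte line stably carrying TRPM1 promoter luciferase reporter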
NOMO-1 viab = STK33 inhibitor candidate reducing NOMO-1 cell viability; NOMO-1 AML viability, CellTiter-Glo luminescence, 72 h; 7.5% of 37,000 active; inhibition, % (test concentration not listed); AID 2330; in the data active = inhibition above about 80%; inconclusive = no clear call, values can overlap the other calls
Hits are given with their value; – = inactive; ? = inconclusive; · = not tested or not shown.

SMILES	Shh pathway inh	MITF inhib	NOMO-1 viab
O=C1CC(c2nc3ccccc3n2CCCOc2ccccc2)CN1c1ccccc1 (stereo not given)	·	–	–
CC(C)(C)C(=O)CSc1ncnc2sc3c(c12)CCCC3	·	–	–
C[C@H]1CN([C@@H](C)CO)C(=O)c2cccc(NC(=O)Nc3ccc(F)cc3)c2O[C@H]1CN(C)C(=O)Nc1ccc2c(c1)OCO2	–	–	–
CS(=O)(=O)N(CC(=O)Nc1ccc(Br)cc1)c1ccc(Cl)cc1Cl	·	–	–
COc1ccccc1N(CC(=O)Nc1c(C)cc(C)cc1C)S(C)(=O)=O	·	–	–
COc1ccc(CN(C)C[C@H]2Oc3ccc(NS(=O)(=O)c4ccc(F)cc4)cc3CC(=O)N([C@H](C)CO)C[C@H]2C)cc1	·	–	–
O=C(Nc1ccccc1C(=O)O)c1ccc(Br)c(S(=O)(=O)N2CCOCC2)c1	·	–	–
CCN(CC(=O)Nc1ccc(Br)cc1F)S(=O)(=O)c1ccc2ccccc2c1	·	–	–
COc1ccc(CN2C(=O)c3cccc4cccc(c34)C2=O)cc1S(=O)(=O)N1CCCCC1	·	–	–
C[C@@H]1CN([C@@H](C)CO)C(=O)c2cccc(NC(=O)c3nc4ccccc4s3)c2O[C@@H]1CN(C)CC1CCCCC1	–	–	117
C[C@@H]1CN([C@H](C)CO)C(=O)Cc2cc(NC(=O)Nc3ccccc3)ccc2O[C@H]1CN(C)Cc1ccc(C(F)(F)F)cc1	–	–	118
C[C@H]1CN([C@@H](C)CO)C(=O)c2cccc(NC(=O)c3nc4ccccc4s3)c2O[C@@H]1CN(C)C(=O)Nc1ccc(C(F)(F)F)cc1	–	–	–
C[C@@H]1CN([C@@H](C)CO)C(=O)Cc2cc(NC(=O)CCCCCC(=O)Nc3ccccc3N)ccc2O[C@@H]1CN(C)C(=O)Nc1ccccc1	·	–	–
Cc1ccc(Cl)c(OCC(=O)Nc2sc(C)c(C)c2C(N)=O)c1	·	–	–
C[C@H]1CN([C@@H](C)CO)C(=O)c2cc(NS(=O)(=O)c3ccc(Cl)cc3)ccc2O[C@@H]1CN(C)Cc1ccc(C(=O)Nc2ccccc2N)cc1	·	–	–
COc1cc(C2c3c(cc(OC)c(O)c3O)CC(CO)C2CO[C@@H]2O[C@H](C(=O)O)[C@@H](O)[C@H](O)[C@H]2O)cc(OC)c1O (stereo not given in full)	–	–	–
CCn1c(SCC(=O)Nc2cc(C(F)(F)F)ccc2Cl)nnc1-c1ccccc1F	·	–	–
COC(=O)c1cccc(NC(=O)CN(c2ccc(F)cc2)S(C)(=O)=O)c1C	·	–	109
CC(C)(C)C1CCc2c(sc3nc(-c4cccs4)oc(=O)c23)C1 (stereo not given)	–	–	107.7
O=C(Nc1ccccc1C(=O)NCCOc1ccccc1)c1ccc(Cl)cc1	·	–	–
COc1cc(C(Nc2ccccn2)c2cc(Cl)c3cccnc3c2O)cc(Br)c1O (stereo not given)	·	–	–
COc1ccc(NC(=O)N(C)C[C@@H]2Oc3ccc(NS(=O)(=O)c4ccc(Cl)cc4)cc3CC(=O)N([C@@H](C)CO)C[C@@H]2C)cc1	–	–	–
Cc1ccc(OCC(=O)Nc2ccc(Br)cc2C(=O)O)cc1C	·	–	–
C[C@@H]1CN([C@H](C)CO)C(=O)Cc2cc(NC(=O)CCC(F)(F)F)ccc2O[C@H]1CN(C)Cc1ccc(Oc2ccccc2)cc1	–	–	94
Cc1ccc(S(=O)(=O)Nc2cccc3c2O[C@@H](CN(C)Cc2ccc(C(=O)Nc4ccccc4N)cc2)[C@@H](C)CN([C@@H](C)CO)C3=O)cc1	·	–	133.8
SMILES	Shh pathway inh	MITF inhib	NOMO-1 viab
O=C(O)c1ccccc1Nc1nc(N2CCOCC2)nc(N2CCOCC2)n1	·	–	–
COC(=O)c1c(NC(=O)c2ccc(OC)c(OC)c2)sc2c1C(C(=O)OC)CC2 (stereo not given)	·	–	–
COc1ccc(CN(C)C[C@@H]2Oc3ccc(NC(=O)Nc4ccc(OC)cc4)cc3CC(=O)N([C@@H](C)CO)C[C@@H]2C)cc1	·	–	–
COc1ccc(C(=O)CSc2nnc(-c3ccc(C)cc3)n2-c2ccc(C)cc2)cc1	·	–	–
COC(=O)CNS(=O)(=O)c1ccccc1[N+](=O)[O-]	·	–	112.3
C=C1C(=O)O[C@@H]2C3=C(C)CC[C@]34O[C@@H](C[C@@H]4C)[C@H]12	–	–	114
O=C(NCCN1CCOCC1)c1cc(-n2cnnc2)ccc1Cl	·	–	–
Cc1c(CCC(=O)O)c(=O)oc2cc(OCc3ccc(Cl)c(Cl)c3)ccc12	·	–	–
COC(=O)c1cc(OC)c(OC)cc1NC(=O)COc1cccc(C)c1C	·	–	–
Oc1ccc(CCCCC(CCc2ccc(O)cc2)O[C@@H]2OC[C@@H](O)[C@H](O)[C@H]2O)cc1 (stereo not given in full)	–	·	·
C=C1C(=O)O[C@H]2C1[C@H](OC(=O)/C(C)=C/CO)C/C(C)=C\CC[C@@]1(C)OC21 (stereo not given in full)	–	–	121.6
C[C@@H]1CN([C@H](C)CO)C(=O)c2cc(NS(=O)(=O)c3ccc(Cl)cc3)ccc2O[C@@H]1CN(C)Cc1ccc(C(F)(F)F)cc1	·	–	115.5
C[C@@H]1CN([C@@H](C)CO)C(=O)c2cc(NS(=O)(=O)c3ccc(Cl)cc3)ccc2O[C@@H]1CN(C)Cc1ccc(C(=O)Nc2ccccc2N)cc1	·	–	110.4
Cc1ccccc1NS(=O)(=O)c1cc(C(=O)NCC2CCCO2)ccc1C (stereo not given)	·	–	–
